High-throughput results (PubChem)
Sm TGR inh: qHTS Assay for the Inhibitors of Schistosoma Mansoni Peroxiredoxins; Schistosoma mansoni thioredoxin glutathione reductase (TGR), Q962Y6; Potency, µM (doses to about 114 µM), for inactives: top-dose activity change, negative = inhibition, usual class: inhibitors; purified TGR, DTNB reduction, TNB absorbance 405 nm; 360,000 compounds, 3% hits; AID 485364, 2010; further: nearly all actives have a fitted effect of over 60% in size
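First, TGR (20 nM dispensed) and NADPH were mixed with compound. Second, a 15 min room-temperature incubation followed. Third, further NADPH and then DTNB were added to start the reaction. Finally, TNB absorbance was monitored kinetically.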
AmpC no deterg: qHTS Inhibitors of AmpC Beta-Lactamase (assay without detergent); AmpC nitrocefin hydrolysis, absorbance 480 nm, 0.0001% Triton; 330,000 compounds, 0.52% hits; Potency, µM (top dose mostly 57.1 µM), without a hit: at the top dose activity change, negative = inhibition, actives largely listed as inhibitors;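 further: plate controls were no compound for no effect and no enzyme for full effect; nearly all actives have a fitted effect of over 20% in size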
Target sequence (P00811 whole entry, looked up): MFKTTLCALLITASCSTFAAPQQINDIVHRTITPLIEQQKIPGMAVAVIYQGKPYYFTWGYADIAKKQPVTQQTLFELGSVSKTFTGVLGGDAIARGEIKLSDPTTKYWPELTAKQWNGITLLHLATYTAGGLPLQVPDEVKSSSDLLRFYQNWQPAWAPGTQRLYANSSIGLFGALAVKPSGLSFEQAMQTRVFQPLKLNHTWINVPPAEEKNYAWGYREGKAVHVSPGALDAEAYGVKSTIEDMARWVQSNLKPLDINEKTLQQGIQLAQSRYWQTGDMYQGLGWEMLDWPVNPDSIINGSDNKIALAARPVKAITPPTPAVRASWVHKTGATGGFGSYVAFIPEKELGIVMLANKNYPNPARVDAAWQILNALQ
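AmpC (5.3 nM in the dispensed reagent) in 20 mM phosphate pH 7.0 with 0.01% (detergent screen) or 0.0001% Triton X-100 was preincubated with compounds for 15 min at room temperature. Nitrocefin was then added from an 800 uM solution, and hydrolysis was followed at 480 nm.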
AmpC detergent: qHTS Inhibitors of AmpC Beta-Lactamase (assay with detergent); P00811; AmpC hydrolysis of nitrocefin, absorbance 480 nm, 0.01% Triton; Potency, µM (series often up to 114 µM), for the others: at the highest dose activity change, negative = inhibition, usual class: inhibitors; 370,000 compounds, 0.041% hits; AID 485294, 2010;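 further: 0% = no-compound wells and -100% = no-enzyme wells; nearly all actives have a fitted effect of over 25% in size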
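20 mM phosphate pH 7.0 + 0.01% (detergent screen) or 0.0001% Triton X-100; 5.3 nM AmpC reagent; cpd preinc 15 min RT; nitrocefin (800 uM stock) to start; A480 q20 s × 4 min; Activity was normalised to no-enzyme and no-compound control wells.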
FBPA Giardia inh: qHTS Assay for Inhibitors of Fructose-1,6-bisphosphate Aldolase from Giardia Lamblia. A8B2U2. purified Giardia FBPA. Potency, µM (highest dose often 59.6 µM), without a hit: at the top dose activity, negative = inhibition, hits mostly inhibitors. 290,000 compounds, 0.71% hits. AID 2451, 2010; further: nearly all actives have a fitted effect of over 55% in size
Target sequence (A8B2U2 whole entry, looked up): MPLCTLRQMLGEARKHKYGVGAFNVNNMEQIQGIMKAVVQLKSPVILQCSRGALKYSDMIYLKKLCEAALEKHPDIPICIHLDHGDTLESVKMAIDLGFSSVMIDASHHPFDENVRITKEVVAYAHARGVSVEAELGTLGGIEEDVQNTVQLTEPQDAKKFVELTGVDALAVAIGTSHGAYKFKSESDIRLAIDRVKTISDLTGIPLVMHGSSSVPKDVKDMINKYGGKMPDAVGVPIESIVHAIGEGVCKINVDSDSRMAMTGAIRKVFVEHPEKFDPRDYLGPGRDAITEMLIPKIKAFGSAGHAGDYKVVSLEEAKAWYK
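40 nM FBPA preincubated 10 min at RT with compound (up to 57.5 uM final), then substrate plus GAPDH/TPI/NAD/arsenate coupling and diaphorase/resazurin added. Fluorescence read after 20 min at RT, 525/598 nm.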
RE007 growth inh: qHTS Assay for Inhibitors of the HIV-1 protein Vpr; Potency, µM (titrated, usually from 92.2 µM), inactives show at the top dose activity change, negative = less growth, actives largely listed as inhibitors; S. pombe RE007 Vpr strain, BacTiter-Glo ATP luminescence, 24 h; 360,000 compounds, 0.21% hits; active means well fitted falling curve with a large enough effect; inconclusive means small, poorly fitted or top-dose-only effect; inactive means no such curve, though single readings can be large or run the other way; further: nearly all actives have a fitted effect of over 50% in size
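Fission yeast RE007 carrying one integrated HIV-1 vpr copy, seeded at OD 0.01 in PMG+AL medium with 23 nL pinned compound. Grown 24 h at 30 degrees; viability read by BacTiter-Glo luminescence after 5 min.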
Numbers without * were called inactive. A selection: hits, their analogues and other compounds. The true share with any hit is near 3.4%. Unless noted, the call rests on the fitted dose curve; in most records, active means well fitted curve in the direction sought with a large enough effect; inconclusive means small, poorly fitted or top-dose-only effect, or another doubt; inactive means no such curve, though single readings can be large; an effect the other way counts as inactive or inconclusive. Unless noted, on the % scale 0 is the no-effect control and ±100 the full control effect; potency means the concentration at half of the fitted maximal effect.

For O=C(CSc1nccc(=O)[nH]1)N1N=C2/C(=C/c3ccco3)CCCC2C1c1ccco1 (centres undefined) the results were Sm TGR inh 22µM*, AmpC no deterg 7%, AmpC detergent -6%, FBPA Giardia inh -30% and RE007 growth inh 0%.
COc1ccccc1CNc1ccnc(-c2ccc(C(=O)N(C)C)cc2)n1 was read as FBPA Giardia inh 1%.
`CCCOc1ccc(C(=O)c2ccccc2C(=O)OC2CCOC2=O)cc1OCCC` (centres undefined) gave Sm TGR inh 0%, AmpC no deterg 38%, AmpC detergent inconclusive and RE007 growth inh -2%.
COc1ccc2c(c1)CCN(C(=O)CCl)C2C1C(=O)CCCC1=O (centres undefined) was read as Sm TGR inh inconclusive, AmpC no deterg -14%, AmpC detergent 0%, FBPA Giardia inh -10% and RE007 growth inh -5%.
For COc1ccc2c(c1)C1=NN(/C(C)=C\C(C)=O)C(c3ccccc3)C1CC2 (centres undefined) the results were Sm TGR inh 56µM*, AmpC no deterg -30%, AmpC detergent inconclusive, FBPA Giardia inh inconclusive and RE007 growth inh -6%.
Screening COc1ccc(CCCC(=O)NCCc2ccccc2)c(C)c1 returned Sm TGR inh -17%, AmpC no deterg -3%, AmpC detergent -14%, FBPA Giardia inh 4% and RE007 growth inh 3%.
`C=C(C)Cn1c(C)cc(C)c(S(=O)(=O)c2ccc(C)cc2)c1=O` gave AmpC no deterg -3%, AmpC detergent 5%, FBPA Giardia inh -13% and RE007 growth inh 7%.
`Cc1ccc(CNC(=O)CCc2ccc(S(=O)(=O)NCC(C)C)cc2)cc1` gave Sm TGR inh 2%, AmpC no deterg -7%, AmpC detergent -4%, FBPA Giardia inh 1% and RE007 growth inh -4%.
`CCCSc1nc(-n2ncc(C#N)c2N)c2c3c(sc2n1)CCC(C)C3` (centres undefined) gave Sm TGR inh 2%, AmpC no deterg 2µM*, AmpC detergent -9%, FBPA Giardia inh -5% and RE007 growth inh -11%.
Screening Cc1ccc(COC(=O)CCCN=C2NS(=O)(=O)c3ccccc32)cc1 returned Sm TGR inh 6%, AmpC no deterg -23%, AmpC detergent -18% and RE007 growth inh 15%.
Screening CC(C)CSc1oc(-c2ccco2)nc1S(=O)(=O)c1ccc(Br)cc1 returned Sm TGR inh -18% and AmpC detergent 7%.
`CC(=O)C1=C(C)OC(N)=C(C#N)C1c1ccco1` (centres undefined) gave Sm TGR inh 13µM*, AmpC no deterg -15%, AmpC detergent 0%, FBPA Giardia inh inconclusive and RE007 growth inh -15%.
For CCCCCCOC(=O)Nc1ccc(S(=O)(=O)Nc2cccc([N+](=O)[O-])c2)cc1 the results were Sm TGR inh -3%, AmpC no deterg -30%, AmpC detergent -11%, FBPA Giardia inh -2% and RE007 growth inh 7%.
Screening O=C(Cc1ccc(Br)cc1)NC1CCCc2ccccc21 (centres undefined) returned Sm TGR inh 6%, AmpC no deterg -22%, AmpC detergent -1%, FBPA Giardia inh 4% and RE007 growth inh 31%.
For CCOc1ccc(CCNC(=O)CCN2N=C(c3ccc(OC)cc3)CCC2=O)cc1OCC the results were Sm TGR inh 9% and AmpC detergent -8%.
Screening COc1ccc(Cl)cc1NC(=O)CN(C)C(C)C(=O)NC(=O)NC1CCCCC1 (centres undefined) returned Sm TGR inh -2%, AmpC no deterg 3%, AmpC detergent -17% and RE007 growth inh 0%.
`CCN(CC)CCN1C(=O)C(=O)/C(=C(/O)c2c(C)[nH]c(C(=O)OC)c2C)C1c1ccc(C)o1` (centres undefined) gave Sm TGR inh 20µM*, AmpC no deterg 2%, AmpC detergent 3%, FBPA Giardia inh -28% and RE007 growth inh 14%.
`Cc1ccc(S(=O)(=O)N2CCN(C(=O)CSc3ncc(C(F)(F)F)cc3Cl)CC2)cc1` gave Sm TGR inh 35µM*, AmpC no deterg 8%, AmpC detergent 4%, FBPA Giardia inh 2% and RE007 growth inh 4%.
O=C(CN1C(=O)NC(Cc2c[nH]c3ccccc23)C1=O)Nc1ccc(Br)cc1F (centres undefined) was read as Sm TGR inh -14%, AmpC no deterg -15%, AmpC detergent 5% and RE007 growth inh 0%.
For COc1ccc2c3c1OC1C(O)C=CC4C(C2)[N+](C)(C)CCC341 (centres undefined) the results were Sm TGR inh -26%, AmpC no deterg inconclusive, AmpC detergent 40µM*, FBPA Giardia inh -28% and RE007 growth inh 2%.
For CCN(c1ccc(NC(=O)c2cccc(S(=O)(=O)N3CCN(C)CC3)c2)cc1)C(C)C the results were Sm TGR inh 8.9µM*, AmpC no deterg -13%, AmpC detergent 2% and RE007 growth inh 1%.
`O=C1NNC(c2ccccc2)=N/C1=C\c1ccco1` gave Sm TGR inh 20µM*, AmpC no deterg 25%, AmpC detergent -1%, FBPA Giardia inh -18% and RE007 growth inh 2%.
`Cc1ccc(C(=O)Nc2cc(=O)n(C)c(=O)n2C)o1` gave Sm TGR inh -15%, AmpC no deterg -17%, AmpC detergent -1%, FBPA Giardia inh 5% and RE007 growth inh -2%.
Screening Cc1cc(C(=O)CS(=O)(=O)c2ccc(F)cc2)cc(C)c1OC(=O)N(C)C returned Sm TGR inh -2%, AmpC no deterg 42%, AmpC detergent -5%, FBPA Giardia inh 0% and RE007 growth inh 0%.
For CSCCC1Nc2ccc(S(=O)(=O)N3CCOCC3)cc2NC1=O (centres undefined) the results were Sm TGR inh 50µM*, AmpC no deterg -11%, AmpC detergent -18%, FBPA Giardia inh -1% and RE007 growth inh 32%.
CC(=O)Nc1cccc(NC(=O)CSc2ccc(-c3ccco3)nn2)c1 was read as Sm TGR inh 14µM*, AmpC no deterg -18%, AmpC detergent 1% and RE007 growth inh -11%.
`O=[N+]([O-])c1c(NCCCO)cc(Sc2ccc(Cl)cc2)c2nonc12` gave Sm TGR inh 5.6µM*, AmpC no deterg -2%, AmpC detergent -8%, FBPA Giardia inh inconclusive and RE007 growth inh -12%.
